The results in this text go back to PubChem BioAssay AID720555 (National Center for Advancing Translational Sciences (NCATS), 2013).

Results filed as inconclusive are left out. Activity calls are given as the source filed them. The call rests on the fitted dose curve; in most records, active means well fitted inhibition curve with a large enough effect; inconclusive means small, poorly fitted or top-dose-only effect; inactive means no such curve, though single readings can be large or run the other way.

RecQ-like DNA helicase BLM (Homo sapiens), sequence (P54132 whole entry, looked up): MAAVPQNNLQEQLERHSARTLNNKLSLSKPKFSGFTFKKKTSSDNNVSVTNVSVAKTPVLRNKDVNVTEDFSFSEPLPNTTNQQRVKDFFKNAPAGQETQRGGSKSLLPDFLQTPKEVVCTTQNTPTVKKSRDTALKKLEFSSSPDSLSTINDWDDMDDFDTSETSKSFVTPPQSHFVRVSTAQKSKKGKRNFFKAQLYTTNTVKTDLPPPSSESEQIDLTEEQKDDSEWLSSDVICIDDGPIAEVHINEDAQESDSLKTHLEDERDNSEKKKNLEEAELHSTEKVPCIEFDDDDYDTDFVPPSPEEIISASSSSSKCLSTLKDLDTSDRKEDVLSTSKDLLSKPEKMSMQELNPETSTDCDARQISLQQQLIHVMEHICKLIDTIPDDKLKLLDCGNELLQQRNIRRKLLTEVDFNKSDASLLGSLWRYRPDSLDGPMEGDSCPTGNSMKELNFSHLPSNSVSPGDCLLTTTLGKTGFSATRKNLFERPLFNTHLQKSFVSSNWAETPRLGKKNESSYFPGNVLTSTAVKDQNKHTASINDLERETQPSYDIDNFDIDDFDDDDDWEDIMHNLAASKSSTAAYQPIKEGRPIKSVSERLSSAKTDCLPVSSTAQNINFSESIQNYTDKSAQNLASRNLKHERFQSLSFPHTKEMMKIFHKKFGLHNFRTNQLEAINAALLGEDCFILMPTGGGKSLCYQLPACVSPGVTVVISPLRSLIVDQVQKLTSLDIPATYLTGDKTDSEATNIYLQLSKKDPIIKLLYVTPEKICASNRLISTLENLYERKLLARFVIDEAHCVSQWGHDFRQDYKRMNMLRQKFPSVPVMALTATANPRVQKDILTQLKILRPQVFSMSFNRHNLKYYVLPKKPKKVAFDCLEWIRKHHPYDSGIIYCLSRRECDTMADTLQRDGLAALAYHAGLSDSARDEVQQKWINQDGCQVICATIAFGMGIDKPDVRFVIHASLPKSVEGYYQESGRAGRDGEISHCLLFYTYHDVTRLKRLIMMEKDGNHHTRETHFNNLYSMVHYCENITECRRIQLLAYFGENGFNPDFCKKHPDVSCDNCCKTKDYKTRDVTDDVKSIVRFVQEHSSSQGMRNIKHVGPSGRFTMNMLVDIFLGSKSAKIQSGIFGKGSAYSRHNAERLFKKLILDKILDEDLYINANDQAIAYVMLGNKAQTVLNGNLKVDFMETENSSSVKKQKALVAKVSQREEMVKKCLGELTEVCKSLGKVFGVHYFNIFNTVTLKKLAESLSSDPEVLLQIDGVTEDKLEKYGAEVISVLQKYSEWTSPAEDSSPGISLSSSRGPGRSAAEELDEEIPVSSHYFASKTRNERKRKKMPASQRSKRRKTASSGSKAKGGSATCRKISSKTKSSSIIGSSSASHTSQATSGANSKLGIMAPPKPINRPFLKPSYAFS

This experiment addresses RecQ-like DNA helicase BLM (Homo sapiens) (UniProt P54132). Kind of experiment: qHTS for Inhibitors of Bloom's syndrome helicase (BLM): Helicase DNA unwinding fluorescent orthogonal confirmatory assay for SAR. Conditions: fluorescence, orthogonal confirmation. An excerpt:
Human RecQ DNA helicases participate in maintenance of genome stability and DNA repair. While other types of helicases have been explored as targets for drug development, members of the RecQ family have remained less well characterized. Mutations of the Bloom helicase gene have been associated with the rare human genetic disease called Bloom syndrome. […] Moreover, identified inhibitors can be used in cells and animal models to examine the consequences of inhibition on the survival of cancer cells where it has been shown that BLM plays an important role.
A fluorescence-based, biochemical assay in 1536 well format was developed to evaluate inhibition of BLM DNA unwinding activity. This assay was used to screen the MLPCN library. The resulting compounds were subjected to orthogonal and secondary biochemical assays to triage the initial hits, to classify compounds based on mode of action and to derive structure activity relationships (SARs) of candidate effectors. The data herein is the result of the Helicase DNA unwinding fluorescent orthogonal confirmatory assay. This fluorescent-based assay employs a purified BLM enzyme and utilizes gel electrophoresis to monitor the helicase-mediated unwinding of a fluorescently-labeled DNA substrate. For this assay decrease in the single-stranded DNA product band on the gel = inhibition of the BLM helicase activity. Inhibition is the desired outcome for this assay.
NIH Chemical Genomics Center [NCGC]
NIH Molecular Libraries Probe Centers Network [MLPCN]
Assay Submitter (PI): Opher Gileadi, Structural Genomics Consortium, University of Oxford, UK
Unwinding assay for the BLM helicase was carried out in a reaction buffer containing 50 mM Tris-HCl pH 7.5, 50mM NaCl, 2mM MgCl2, 2mM ATP, 1mM DTT, and 0.1 mg/ml BSA. Optimal substrate and enzyme concentrations as well as reaction times were determined experimentally. All reactions were performed at room temperature and terminated by the addition of loading buffer containing 20mM EDTA and 2.5% bromophenol blue. […] Substrate and product bands were quantified using ImageJ. […]
As to `N#Cc1ccc(NC(=O)Nc2nnc(-c3ccncc3)s2)cc1C(F)(F)F`, the Potency was 5620 nM (active). In the case of `N#Cc1ccc(NC(=O)Nc2nnc(-c3ccncc3)s2)cc1Br` it was 1120 nM (active).

On to `N#Cc1ccc(NC(=O)Nc2nnc(-c3ccncc3)s2)cc1Cl`, for which the Potency was 1580 nM (active).
